Among all 68,000 compounds or so, about 2,700 (4%) showed an effect of 50% or more. The sample as a whole holds a higher share of strong results than the screen did.

In the test the test system is Plasmodium berghei. Kind of test: Screen against P. berghei liver stage (PbLuc), transformed with Luciferase, at 2uM. It is filed as functional, HepG2. The conditions noted are these: tested at 2 uM.
For the compound `O=C(NCCc1ccncc1)C1CCN(Cc2ccco2)CC1`, the INHIBITION was found to be -0.55%.

For `Cn1cc(CN2CCC3(CCN(c4cnn(C)c4)C3=O)C2)cn1` (centres undefined), the INHIBITION was 13.61%.

Take `Cc1ccsc1CN1CCC(n2cc(C(O)c3ccccc3)nn2)CC1` (centres undefined): the INHIBITION came out at -6.04%.

For the compound `Cc1nc(C)n(CC2CCCCN2CC(=O)NC2CCOCC2)n1` (centres undefined), the INHIBITION is 60.31%.

Take `O=C(NCC1CC1)C1CCC2(CN(C(=O)c3ccno3)C2)O1` (centres undefined): the INHIBITION is given as -33.57%.

`C1CCC(NCC2(N3CCOCC3)CCSC2)C1` (centres undefined): the INHIBITION is listed as -20.95%.

For `CCS(=O)(=O)c1ccc2oc([C@H]3CCN(Cc4ccccn4)C3)nc2c1`, the INHIBITION was determined as 30.4%.

Consider `CC(C)c1noc(CCC(=O)Nc2cc(C(F)(F)F)c[nH]c2=O)n1`, for which the INHIBITION was determined as 64.9%.

In the case of `CCCNC(=O)N1CCc2ccc(S(=O)(=O)N3CCN(C)CC3)cc2C1`, the INHIBITION was 30.62%.

In the case of `CCOCC(O)CN1CCN(C(=O)c2cc(F)cc(F)c2)CC1` (centres undefined), the INHIBITION came out at -41.07%.

For the compound `Cn1cc(CN2CCCC3(CCN(C(=O)c4cnccn4)C3)C2)cn1` (centres undefined), the INHIBITION is reported as -9.96%.

Take `Cc1ncoc1C(=O)N1CCc2[nH]nc(-c3ccc4c(c3)OCO4)c2C1`: the INHIBITION is listed as -4.53%.

`CCc1ccc(-c2cc(C(F)(F)F)nc(N3CCC(N)CC3)n2)cc1`: the INHIBITION came out at 16.36%.

For the compound `CSc1cccc(CN(C)C(=O)Nc2nc(C)n(C)n2)c1`, the INHIBITION came to 4.12%.

With `CCN1CCCN(C(=O)c2cnc(OC(C)C)c(Cl)c2)CC1`, the INHIBITION is on record as -16.16%.

For `CCCN(CC)C(=O)c1ncn2c1CN(C)S(=O)(=O)c1ccccc1-2`, the INHIBITION was 15.9%.

As for `N#Cc1ccsc1N1CCC(Sc2ccncc2)C1=O` (centres undefined), the INHIBITION worked out at 35.61%.

Turning to `O=C(CN(C1=NCCCCC1)c1ccc(Cl)cc1)c1ccccc1`, the INHIBITION was -65.06%.

`COc1ccc2cc(-c3n[nH]cc3CN3CCSCC3)ccc2c1`: the INHIBITION turned out to be 30.34%.

Turning to `CCN1CCC2(C=C(C(=O)NC3CC3)c3ccccc32)CC1`, the INHIBITION was 57.95%.

For `Cc1ccc(-c2noc(CN3CCOC(CN(C)C)C3)n2)cc1F` (centres undefined), the INHIBITION is -19.76%.

On to `Cc1noc(C)c1CN1C[C@@H](C(=O)O)[C@H](c2ccccc2)C1`, for which the INHIBITION came to -0.59%.

Take `O=C1CCCN1CCCC(=O)N1CCCC(Cc2cccnc2)C1` (centres undefined): the INHIBITION was -11.81%.

For `C[C@H](c1ccc(F)cc1)n1c(C2CCC2)n[nH]c1=O`, the INHIBITION is 38.67%.

As for `O=C(NCc1ccccn1)[C@@H]1CCO[C@@H]2CCN(Cc3ccoc3)C[C@H]21`, the INHIBITION is on record as 11.08%.

On to `Cc1ccnc(C2(C)CCCN2S(=O)(=O)c2c(C)noc2C)n1` (centres undefined), for which the INHIBITION is on record as 15.61%.

As for `Cc1nnc(SCCC(=O)N(C)Cc2ccc(F)cc2F)[nH]1`, the INHIBITION was determined as 10.05%.

As for `Cc1ccc2c(c1)c(CNC(=O)C1CCN(CC(N)=O)CC1)nn2C`, the INHIBITION is 58.53%.

As to `CCN1CCN(C2CCN(Cc3noc(C)n3)CC2)C1=O`, the INHIBITION amounted to 62.13%.

With `CC(=O)N1CCn2c(nnc2C2CCCCN2Cc2ccccc2Cl)C1` (centres undefined), the INHIBITION is recorded as -46.48%.

With `CCC(C)c1csc(NC(=O)Cc2csc(-c3nnc[nH]3)n2)n1` (centres undefined), the INHIBITION turned out to be -5.58%.

As to `Cc1cc(CC(=O)NC2CCCN(Cc3ccccc3)C2=O)n[nH]1` (centres undefined), the INHIBITION is given as -8.63%.

On to `Cc1cccc(CC(=O)N2CCOCC2c2c(C)n[nH]c2C)c1` (centres undefined), for which the INHIBITION was found to be 37.57%.

Take `O=C(CCc1ncc(-c2ccc(F)cc2)o1)NCCN1CCOCC1`: the INHIBITION came to -45.79%.

Consider `Cc1cnc(C)c(N2C[C@H]3OC(=O)N(C4CCCC4)[C@H]3C2)n1`, for which the INHIBITION is on record as 12.59%.

In the case of `COCCn1/c(=N\C(=O)CN(C)S(C)(=O)=O)sc2cc(OC)ccc21`, the INHIBITION is on record as 11.87%.

With `CC(C)c1[nH]c2ncccc2c1CN1CCOCC1`, the INHIBITION is on record as 68.53%.

`Cc1nc(CN2CCCC(NCc3cccc4ccccc34)C2)no1` (centres undefined): the INHIBITION is recorded as 29.54%.

On to `COCc1nn(CC2CC2)c2c1CN(Cc1cccs1)CC2`, for which the INHIBITION is 51.26%.

For the compound `CN1CCC2(CC1)CN(C(=O)c1ccncc1)Cc1ccccc12`, the INHIBITION was determined as 56.25%.

For `CC(C)c1nnc2n1CCN(C(=O)c1ccc3c(c1)CCC3)C2`, the INHIBITION was 9.17%.

Turning to `CSC1(CNC(=O)NC(C)c2ccc(F)c(F)c2)CCOCC1` (centres undefined), the INHIBITION is on record as -90.61%.

For the compound `Cc1noc([C@H]2COC[C@H]3CN(C(=O)Cc4ccc(F)cc4)C[C@H]32)n1`, the INHIBITION is on record as 11.08%.

In the case of `CC1CCCN(CCCNC(=O)Cc2csc(-c3ccoc3)n2)C1` (centres undefined), the INHIBITION was determined as 50.61%.

`N#Cc1ccc(C(=O)N2CC[C@H]3[C@@H]2CCC(=O)N3c2cccnc2)cc1`: the INHIBITION is recorded as -11.44%.

As to `COc1ccc(Cl)cc1C(=O)NCC1CCN(C(=O)c2ccoc2)CC1`, the INHIBITION is listed as 17.33%.

Regarding `CCn1cnnc1CNC(=O)N1CCCC1`, the INHIBITION amounted to 33.82%.

On to `CC1CN(C(=O)CN(Cc2ccco2)Cc2cccs2)CCO1` (centres undefined), for which the INHIBITION is listed as 26.78%.

Consider `Cn1cc(N2CC3(CCN(Cc4ccccc4)CC3)OCC2=O)cn1`, for which the INHIBITION is recorded as 33.97%.

With `Cc1nnc(SCC(=O)N2CCc3[nH]nc(C4CCC4)c3C2)o1`, the INHIBITION is on record as 22.34%.

`CC(C)c1sc(Cl)nc1C(=O)N1CCN(c2ccccn2)CC1`: the INHIBITION is 20.42%.

`CNc1nc(C(=O)N2CCCn3nc(C(=O)N4CCCC4)cc3C2)cs1`: the INHIBITION stood at -38.39%.

Regarding `COc1ncccc1CN1CC[C@@]2(O)CCN(C(=O)C3CCC3)C[C@H]2C1`, the INHIBITION was determined as 27.85%.

For the compound `CC(C)C[C@H](N)c1nnc(SCC(N)=O)o1`, the INHIBITION amounted to 31.02%.

Source of the values: ChEMBL document CHEMBL4513216, “Probing the Open Global Health Chemical Diversity Library for Multistage-Active Starting Points for Next-Generation Antimalarials” (ACS Infect Dis, 2020).
